# MsrA act – activates bovine MsrA enzyme. activation, % at 10.6 µM. 0.3% of 360,000 active. purified bovine MsrA, absorbance read-out. AID 602163; in the data active = activation above about 7.5%
# ABCB6 inh 2 – human ABCB6 transporter inhibition. Q9NP58. 0.19% of 360,000 active. K562-ABCB6 porphyrin accumulation, flow cytometry, 1 h; hits give low values. AID 602162. fluorescence ratio to DMSO, % at 10 µM;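 active = fluorescence ratio to DMSO below 75%, the collection mean minus 3 SD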;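 note: signal is porphyrin accumulated inside mitochondria; lower ratio means ABCB6 inhibition with less porphyrin fluorescence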
# Target sequence (Q9NP58 whole entry, looked up): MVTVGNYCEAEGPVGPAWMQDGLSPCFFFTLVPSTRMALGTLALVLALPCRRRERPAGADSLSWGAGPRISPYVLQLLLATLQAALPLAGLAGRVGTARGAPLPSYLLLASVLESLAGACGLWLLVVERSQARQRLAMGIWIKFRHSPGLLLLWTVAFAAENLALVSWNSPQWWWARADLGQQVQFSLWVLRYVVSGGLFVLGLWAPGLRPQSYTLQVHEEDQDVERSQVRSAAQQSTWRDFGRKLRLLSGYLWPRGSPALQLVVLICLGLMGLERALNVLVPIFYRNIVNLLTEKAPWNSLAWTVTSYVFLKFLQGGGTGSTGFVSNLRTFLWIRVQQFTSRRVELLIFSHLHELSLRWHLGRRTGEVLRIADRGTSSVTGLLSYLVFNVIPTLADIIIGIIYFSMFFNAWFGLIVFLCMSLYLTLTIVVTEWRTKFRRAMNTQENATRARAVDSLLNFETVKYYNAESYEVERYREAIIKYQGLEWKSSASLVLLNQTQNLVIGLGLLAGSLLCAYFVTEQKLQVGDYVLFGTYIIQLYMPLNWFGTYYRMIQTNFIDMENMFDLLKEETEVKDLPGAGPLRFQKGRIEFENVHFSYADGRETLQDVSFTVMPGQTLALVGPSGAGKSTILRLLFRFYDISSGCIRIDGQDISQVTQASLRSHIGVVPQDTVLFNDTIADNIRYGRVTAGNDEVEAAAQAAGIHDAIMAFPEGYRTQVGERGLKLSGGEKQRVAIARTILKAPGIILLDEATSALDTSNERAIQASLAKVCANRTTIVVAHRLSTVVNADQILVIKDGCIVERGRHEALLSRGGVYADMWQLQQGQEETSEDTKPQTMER
# SMARCA2 act – activators of SMARCA2 function; 1% of 370,000 active; AID 652017; MG213 cells, MMTV-luciferase reporter, dexamethasone, overnight; activation, % at 9.1 µM; in the data active = activation above about 7.8%
# MsrA inhibitor – inhibitors of bovine MsrA. purified bovine MsrA, absorbance read-out. inhibition, % at 15.5 µM. 0.75% of 360,000 active. AID 651718; in the data active = inhibition above about 4.5%
# SMARCA2 act conf – SMARCA2 activation, confirmation screen | AID 652260 | 30% of 3,500 active | shares compounds with SMARCA2 act | activation, % at 9.1 µM | MG213 cells, MMTV-luciferase with dexamethasone, luminescence, overnight; MG213 cells expressing E1A, Rb sequestered; DMSO wells 0%, reference activator 100%;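 active = activation above its plate's cutoff, the mean activation of tested wells plus 3 SD, cut at about 7.9% in these data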
# VP16 Luc act – activates GAL4-VP16 luciferase, flagging SMARCA2 activator hits; shares compounds with SMARCA2 act; HEK293 GAL4-VP16 pG5luc reporter, luciferase luminescence; scaled: DMSO wells 0%, SAHA wells 100%; activation, % at 9.1 µM; 41% of 3,500 active;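 active = activation above the solvent-only control well mean plus 3 SD, averaged across control plates, cut at about 5.2% in these data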
# Numbers stand for hits; i = inactive; nt = no result given. This is a sample that favours compounds with a hit; in the whole collection about 2.1% have one here.
SMILES,MsrA act,ABCB6 inh 2,SMARCA2 act,MsrA inhibitor,SMARCA2 act conf,VP16 Luc act
CSc1ncc(OCc2ccccc2)c(=O)[nH]1,i,i,10,i,i,i
CC(=O)Nc1ccc(Nc2nc(C)nc3c2oc2ccccc23)cc1,i,i,i,i,nt,nt
Nc1ccnc(Oc2ccc(F)cc2)c1,i,i,18,i,i,i
Cc1cccc(NC(=O)c2cnc3sccn3c2=O)c1C,i,i,i,i,nt,nt
Cc1sc(NC(=O)c2ccc(Br)s2)c(C(N)=O)c1C,i,i,9.1,i,i,9.6
Cc1cc(NC(=O)c2ccco2)ncc1NC(=O)Cc1ccccc1,i,i,11,i,12,i
O=C(Oc1c(CN2CCOCC2)cc(Cl)c2cccnc12)c1ccccc1Br,i,i,8.7,i,23.7,i
COc1ccc(C(=O)C2(C(=O)Nc3cc(C)cc(C)c3)CC(c3ccccc3C(F)(F)F)=NO2)cc1 (stereo not drawn),nt,nt,i,nt,nt,nt
NC(=O)C1CC(=O)N(c2ccc(OCc3c(Cl)cccc3Cl)cc2)C1 (stereo not drawn),i,i,8.7,i,i,i
CCCn1nnc(NC(=O)c2ccc(Cl)cc2Cl)n1,i,i,14.3,i,i,7.8
Cc1cccc(OCCn2c(=O)sc3ccccc32)c1,i,i,9.0,i,11,10.0
COc1ccc(C=Nn2c(-c3n[nH]c4c3CCC4)n[nH]c2=S)cc1OCc1ccccc1,nt,nt,i,nt,nt,nt
O=C1CS/C(=C/C(=O)c2ccccc2)N1,i,i,i,i,nt,nt
CCc1ccc(C(=O)CSc2nc3ccccc3c(=O)[nH]2)cc1,i,i,i,i,nt,nt
CCN(CC)CCNc1ccc(CO)c2oc3cc(Cl)ccc3c(=O)c12,i,i,18.2,i,28.7,i
O=C(/C=C/c1ccco1)N1CCc2ccccc21,i,i,9.6,i,17,10.0
N#Cc1cc(Oc2cccc3cccnc23)c(-n2nnc3ccccc32)cc1C#N,i,i,14,i,i,i
COC(=O)[C@]12C[C@H](CC(=O)NCc3ccc(C)o3)C(=O)N(Cc3ccco3)C1=C[C@H](COCc1ccccc1)O[C@@H]2C,nt,nt,i,nt,nt,nt
N=c1oc2ccccc2cc1C(=O)NC1CCCCCC1,i,i,i,i,nt,nt
Oc1ccc(-c2nccc(-c3ccccn3)n2)cc1,i,i,10,i,i,8.1
CCN(CCNC(=O)[C@H]1C=C(OC)C(=O)C[C@H](c2ccccc2)[C@H]1C)C(C)=O,nt,nt,i,nt,nt,nt
CN(C)CCNc1ncnc2c1cnn2-c1ccc(Cl)cc1,i,i,13.5,i,10.6,11.5
O=C(/C=C/c1c(Cl)cccc1Cl)NCCc1ccccc1,8.0,i,11,i,i,i
COc1ccc(CN2C(=O)CCCC2(C)c2nnnn2-c2ccc3c(c2)OCCO3)cc1 (stereo not drawn),nt,nt,i,nt,nt,nt
Cc1ccc(NC(=O)OC(C)CNC(=O)Oc2cccc(C)c2)cc1 (stereo not drawn),i,i,11,i,8.0,i
SMILES,MsrA act,ABCB6 inh 2,SMARCA2 act,MsrA inhibitor,SMARCA2 act conf,VP16 Luc act
N#CCC[C@H]1CC[C@]2(CCCN(C(=O)c3ccno3)C2)O1,nt,nt,i,nt,nt,nt
CC(C(=O)N1CCc2ccccc2C1)N(c1ccccc1)S(C)(=O)=O (stereo not drawn),i,i,i,i,nt,nt
Cc1cc(C)cc(NC(=O)N2CCC(c3nc4ccc(Cl)cc4[nH]3)CC2)c1,nt,nt,i,nt,nt,nt
Cn1c(=O)cc(OCCCC(=O)Nc2cccc(Cl)c2)c2ccccc21,i,i,i,i,nt,nt
COc1ccc(S(=O)(=O)N2CCN(C(=O)Cc3cccs3)CC2)cc1,i,i,9.5,i,i,i
O=C(/C=C/c1ccc(S(=O)(=O)N2CCOCC2)cc1)Nc1cc(F)ccc1F,i,i,9.0,i,i,i
C=C1C(=O)[C@]23C[C@H]1CCC2[C@]1(C)CCC[C@@](C)(C(=O)O)C1C[C@@H]3O (stereo partly drawn),i,i,i,i,nt,nt
CN1CCC[C@H]1CCNc1ccc2c(=O)c3ccccc3n(C)c2c1,i,i,27,i,53,8.6
CCc1cccc2c(C(=O)CN3C(=O)NC4(CCCCCC4)C3=O)c[nH]c12,i,i,11,i,13,i
Cc1cccc(OCC(=O)N2CCC(c3ccccc3)C2)c1 (stereo not drawn),i,i,i,i,nt,nt
Cc1ccccc1C(=O)N1CCN(c2ccc(NC(=O)Cc3ccccc3)cc2)CC1,i,i,i,i,nt,nt
CN(CCC1CCCCO1)C(=O)c1cc(COc2ccc(F)cc2F)on1 (stereo not drawn),i,i,i,i,nt,nt
O=C(Nc1ccc(Br)cn1)c1ccc2ccccc2c1,i,i,9.3,i,11.9,13.6
COc1ccc(Nc2ncnc3ccccc23)c(OC)c1,i,i,9.0,i,i,i
C=CCNc1sc(C(=O)C(C)(C)C)c(N)c1C#N,i,i,i,i,nt,nt
O=C1C=CC(O)C2(CO)OC12 (stereo not drawn),i,i,12.3,i,i,i
O=C(NCc1ccco1)/C(=C/c1ccccc1)NC(=O)c1ccco1,i,i,i,i,nt,nt
COc1ccc(/C(N)=N/OC(=O)c2ccco2)cc1,i,i,8.6,i,i,13.2
CCCCN1C(=O)N(c2nnc(C(C)(C)C)s2)C(O)C1c1ccc(C)cc1 (stereo not drawn),i,i,10,i,i,i
Cc1cccc(C)c1-n1nnnc1C(c1ccnc2ccccc12)N1CCN(C(=O)OC(C)(C)C)CC1 (stereo not drawn),i,i,i,i,nt,nt
Cc1ccc(C(=O)Nc2nnc(SCC(=O)N3CCCc4ccccc43)s2)cc1,i,i,9.3,i,i,8.4
COc1cccc(NC(=O)c2nn(C)cc2Br)c1,i,i,8.0,i,i,i
Oc1ccc(-c2cnc(-c3ccc(O)cc3)nc2)cc1,i,i,13,i,12,11
O=C(NC1CCCCCC1)c1cc2ccccc2oc1=O,i,i,8.9,i,i,11.8
COC(=O)c1ccccc1S(=O)(=O)N1CCC(NC(=O)c2ccccc2)CC1,i,i,i,i,nt,nt
SMILES,MsrA act,ABCB6 inh 2,SMARCA2 act,MsrA inhibitor,SMARCA2 act conf,VP16 Luc act
Cc1nn(-c2ccccc2)c2sc(C(=O)NCc3ccc(F)cc3)cc12,nt,nt,i,nt,nt,nt
COc1cc(/C=C/C(=O)O)cc2c1OCCO2,i,i,8.0,i,i,i
O=C(O)CCC(=O)c1ccc(-c2ccccc2)cc1,i,i,i,i,nt,nt
COc1ccc(OCC(=O)N/N=C(\C)CC(=O)Nc2ccc(OC)cc2[N+](=O)[O-])cc1,i,i,8.7,i,i,i
Cc1cc(C)cc(C(=O)OCCN2CCN(C3CN(Cc4cn(Cc5ccccc5F)nn4)S(=O)(=O)C3)CC2)c1 (stereo not drawn),nt,nt,i,nt,nt,nt
CCCCCCC(=O)NC1CCCCN(Cc2ccc(Cl)cc2)C1=O (stereo not drawn),nt,nt,i,nt,nt,nt
O=C(NCCc1ccc(F)cc1)C1CCN(C(=O)Nc2ccccc2)CC1,i,i,8.0,i,i,i
Cc1csc2c(=O)sc(NC(=O)c3ccc(F)cc3Cl)nc12,i,i,11,i,i,i
CC(C)CN(CC(C)C)c1ccc(/C=N/n2cnnc2)cc1[N+](=O)[O-],i,i,i,i,nt,nt
CC(C)(C)c1ccc(C(=O)NCC(=O)NCc2ccccn2)cc1,i,i,8.4,i,i,i

# Screening data: PubChem BioAssay, several laboratories
